About 13,000 (27%) of roughly 48,000 compounds showed an effect of 50% or more. The list shows a part of the results.
tested on: Wolbachia pipientis; assay: Anti-Wolbachia Cell-Based Screen; assay type: functional; design: scale not given: in the data most compounds retested in dose-response had high values; conditions: 5 µM

| SMILES | Percent Effect [%] |
| --- | --- |
| Cc1ccc(N2CCC(CCN3CCCC3=O)CC2)nn1 | 86.49 |
| CCc1noc(C2CCCCN2C(=O)c2ccoc2C)n1 (stereo not given) | 16.06 |
| CNS(=O)(=O)c1cccc(C(C)NCc2ccc(C)c(C)c2)c1 (stereo not given) | -2.241 |
| O=C(CC1CCCC1)N1CCC(c2nnc(-c3ccccn3)o2)CC1 | 116.1 |
| COC(=O)c1ccc(NCc2csc(C)n2)cc1Cl | 105.1 |
| COc1ccc(CNC(=O)N2CCC(Cc3cnn(C)c3)C2)cc1C (stereo not given) | -1.04 |
| Cc1ccc(-c2nc(CNc3ccc(C(N)=O)c(C)c3)cs2)o1 | 16.54 |
| Cc1cc(CNC(=O)C2CCCCN2C(=O)OC(C)(C)C)no1 (stereo not given) | 8.299 |
| C[C@@H]1CN(S(=O)(=O)c2ccc(F)cc2F)C[C@]1(C)O | 4.198 |
| Cc1cccc(C(=O)N2C[C@@H]3[C@H](CC(=O)Nc4cccnc4)[C@@H]3C2)n1.O=C(O)C(F)(F)F.O=C(O)C(F)(F)F | -1.772 |
| Cc1cnn(CC2CN(CCCS(C)(=O)=O)CCO2)c1 (stereo not given) | -24.88 |
| Cc1cc(=O)n(CCNS(=O)(=O)c2ccccc2)cn1 | 113.1 |
| CC(=O)NCCCSC1CCN(c2c(F)cccc2F)C1=O (stereo not given) | 8.134 |
| Cc1cc(C(=O)N2CCc3ncnc(-c4cnn(C)c4)c3CC2)c(C)o1 | 88.25 |
| CNC(=O)COC1COC2(CCN(c3cnccn3)CC2)C1.O=C(O)C(F)(F)F (stereo not given) | 11.18 |
| CCN(C)S(=O)(=O)N1CCC(C(O)c2ccc(F)cc2)CC1 (stereo not given) | -5.224 |
| CC(C)(C)c1cc(NC(=O)CN2CCC(N3CCNC3=O)CC2)on1 | 95.17 |
| CCn1cc2c(n1)CN(S(=O)(=O)c1cccnc1)CC2COC.O=C(O)C(F)(F)F (stereo not given) | -12.46 |
| COc1cc(C(=O)N2CC[C@@H](NC(=O)c3ccccn3)[C@H](O)C2)ccn1 | -8.714 |
| CC(O)CNC(=O)NCc1ccc(N2CCNC(=O)C2)cc1 (stereo not given) | -1.608 |
| CCNC(=O)[C@@H]1C[C@H](N)CN1Cc1ccc(Sc2ccc(C)cc2)o1 | 11.39 |
| O=C(c1cccs1)N1CCC(O)(CN2CCc3ccccc3C2)C1 (stereo not given) | -8.795 |
| Cc1cc(C(=O)N2C[C@@H]3COC[C@]3(CN(C)C)C2)sc1C.O=C(O)C(F)(F)F | -22.46 |
| Cn1ccnc1C(=O)N1CCC2(CCN2CC2CC2)C1.O=C(O)C(F)(F)F (stereo not given) | -29.26 |
| CC(C)(C)c1nnc(CSc2ccccn2)o1 | 4.822 |
| Cc1cnn(CCNCC(=O)NC2(C#N)CCCC2)c1 | 1.433 |
| CC(c1ccon1)N(C)C(=O)C1CCN(C(=O)C2CC2)CC1 (stereo not given) | 3.184 |
| O=C(O)C(F)(F)F.c1cncc(N2CCCC3(CCN(CC4CCCO4)CC3)C2)c1 (stereo not given) | 83.5 |

| SMILES | Percent Effect [%] |
| --- | --- |
| O=C(NCCc1ccccn1)C1=NN(c2ccccc2)C(=O)CN1 | 14.32 |
| CC(C)N(C)S(=O)(=O)NCc1cccnc1N(C)C | 34.56 |
| COc1ccc(OCc2cc(C(=O)N3CCSCC3)n[nH]2)c(Cl)c1 | -44.95 |
| Cc1ccc(N2CCCN(C(=O)C(C)OCC3CC3)CC2)nn1 (stereo not given) | -0.6 |
| Cc1cc(C)n(CC2CCCN2CCc2ccncc2)n1 (stereo not given) | -8.858 |
| CCCOc1ccc(CN)c(OC(F)F)c1 | 2.024 |
| CC(C)CS(=O)(=O)Nc1ccc2c(c1)OCC(C)(C)C(=O)N2C | 141.6 |
| Cc1oc(-c2ccsc2)nc1CNC(C)Cn1cccn1 (stereo not given) | -4.999 |
| O=C(C1CC1)N1CC2(CCN(CC3CC3)CC2)c2cc(F)ccc21.O=C(O)C(F)(F)F | -39.82 |
| Cc1cc(CN2CCc3nn(C(C)C)c(=O)cc3C2)no1 | -4.35 |
| CC(NC(=O)CSCC#N)c1cccc(NC(=O)c2ccccc2)c1 (stereo not given) | 1.227 |
| CC(C)(C)NS(=O)(=O)c1ccccc1CNCc1cccc(O)c1 | -1.047 |
| Cc1cc(C[C@@H]2CCC[C@H]2NCc2cccc(F)c2F)on1.O=C(O)CC(O)(CC(=O)O)C(=O)O | 111.2 |
| CNC(=O)C1(c2cnccn2)CCCN1C(=O)c1cccc(C)n1 (stereo not given) | 90.25 |
| CC(C)(C)c1cnc(CN2CCCS2(=O)=O)o1 | -7.665 |
| CCC(CC)n1nc(C)cc1NC(=O)C1CCCO1 (stereo not given) | 0.9599 |
| Cc1cc(C(=O)N2CCCC2)ccc1NS(C)(=O)=O | -1.573 |
| Cn1cc(CN2CCCC3(COCCN(Cc4c[nH]nn4)C3)C2)cn1.O=C(O)C(F)(F)F.O=C(O)C(F)(F)F (stereo not given) | -3.726 |
| Cn1cc(C2CCCN2C(=O)COC2CCCCC2)cn1 (stereo not given) | -3.38 |
| CC(=O)c1ccc(S(=O)(=O)N2CCCC2CN2CCCC2)cc1 (stereo not given) | -61.12 |
| CC(=O)N1CCC2(CCN(Cc3cccc(F)c3)CC2)CC1.O=C(O)C(F)(F)F | 4.828 |
| Cc1nc2ccccn2c1CN1C[C@@H](CN(C)C)[C@@H](CO)C1 | -2.196 |
| c1coc(-c2nc(CNC3CCC4(CCNCC4)CC3)no2)c1 | 99.09 |
| CCC(=O)N1CCCN(Cn2nc(C)c(Br)c2C)CC1 | 116.5 |
| Cn1ccc(CN2CCCC23CCN(Cc2cccc(F)c2)CC3)n1.O=C(O)C(F)(F)F.O=C(O)C(F)(F)F | 121.8 |
| O=C1CC2(CCN(C(=O)c3ccccn3)CC2)Oc2c(Cl)cc(Cl)cc21 | 107.9 |
| Fc1cnc(N2C[C@@H](OCC3CCOCC3)[C@H]3OCCC[C@H]32)nc1.O=C(O)C(F)(F)F | 83.11 |

Reference: ChEMBL document CHEMBL3988442, “University of Dundee, Small-Polar-MMV Screening Library” (2021)
